What was measured:
Assay in all cases: DAPPL (digital affinity profiling via proximity ligation, sequencing); 10 mM Tris-HCl pH 7.5, 50 mM NaCl, 1 mM DTT, 4% glycerol, room temperature, 30 min; GST-TFs on glutathione beads, 16-mer random dsDNA library, 0.1% formaldehyde crosslink after washing; high values mean tight binding
Conditions in all cases: protein: recombinant; tags: N-terminal GST; dsDNA, one strand shown
[1] = biological target: T1, FLI1 (Homo sapiens, UniProt Q01543 1-452)
T1 sequence: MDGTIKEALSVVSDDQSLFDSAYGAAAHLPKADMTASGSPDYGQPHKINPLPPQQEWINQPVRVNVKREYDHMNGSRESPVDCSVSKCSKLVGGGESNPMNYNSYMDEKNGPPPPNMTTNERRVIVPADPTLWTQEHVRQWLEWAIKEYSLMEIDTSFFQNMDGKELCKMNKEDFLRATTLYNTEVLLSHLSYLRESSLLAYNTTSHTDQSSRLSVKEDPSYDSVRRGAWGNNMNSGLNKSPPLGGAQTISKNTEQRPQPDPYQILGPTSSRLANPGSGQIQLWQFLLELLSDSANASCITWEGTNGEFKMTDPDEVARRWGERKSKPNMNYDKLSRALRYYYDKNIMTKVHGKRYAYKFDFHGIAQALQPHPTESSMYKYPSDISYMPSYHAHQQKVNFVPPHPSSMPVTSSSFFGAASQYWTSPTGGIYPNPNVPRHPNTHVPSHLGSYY
Procedure, shortened: (§1)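 Binding signal is given per hexamer as its read frequency for a factor divided by its frequency in the tag-only sample. GST-fused human transcription factors were expressed in yeast, captured on glutathione beads, barcoded with DNA and pooled with that sample, then incubated with 200 nmole of a 16-mer random double-stranded DNA library in Tris/NaCl/DTT/glycerol buffer for 30 min at room temperature. The pools were then washed, crosslinked, proximity-ligated, amplified by PCR and sequenced on an Illumina NextSeq500.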

[2] = biological target: T2, ELK1 (Homo sapiens, UniProt P19419 1-428)
T2 sequence: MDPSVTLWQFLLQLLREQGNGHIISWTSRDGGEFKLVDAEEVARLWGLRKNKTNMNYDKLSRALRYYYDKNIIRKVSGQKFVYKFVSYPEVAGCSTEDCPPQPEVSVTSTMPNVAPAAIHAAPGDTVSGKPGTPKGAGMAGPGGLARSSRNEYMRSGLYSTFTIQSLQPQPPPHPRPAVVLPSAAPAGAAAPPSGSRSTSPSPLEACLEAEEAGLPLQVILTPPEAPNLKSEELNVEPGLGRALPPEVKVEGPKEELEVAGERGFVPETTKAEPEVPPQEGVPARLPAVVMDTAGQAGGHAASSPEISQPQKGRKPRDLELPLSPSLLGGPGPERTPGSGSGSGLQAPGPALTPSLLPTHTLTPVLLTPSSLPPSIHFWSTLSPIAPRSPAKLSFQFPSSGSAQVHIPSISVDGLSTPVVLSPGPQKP
Procedure, shortened: as §1

[3] = biological target: T3, GABPA (Homo sapiens, UniProt Q06546 1-454)
T3 sequence: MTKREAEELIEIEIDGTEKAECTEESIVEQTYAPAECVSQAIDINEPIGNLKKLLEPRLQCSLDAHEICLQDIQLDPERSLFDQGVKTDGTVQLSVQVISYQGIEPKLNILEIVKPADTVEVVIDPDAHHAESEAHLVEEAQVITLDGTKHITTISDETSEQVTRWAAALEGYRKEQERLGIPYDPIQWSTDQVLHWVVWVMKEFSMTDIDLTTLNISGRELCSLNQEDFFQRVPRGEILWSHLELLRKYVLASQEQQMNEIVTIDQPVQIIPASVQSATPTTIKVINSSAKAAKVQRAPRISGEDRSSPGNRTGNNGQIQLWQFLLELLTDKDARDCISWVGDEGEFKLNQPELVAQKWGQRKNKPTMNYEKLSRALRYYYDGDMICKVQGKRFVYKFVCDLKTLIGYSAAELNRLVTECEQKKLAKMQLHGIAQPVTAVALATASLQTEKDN
Procedure, shortened: as §1

[4] = biological target: T4, ERG (Homo sapiens, UniProt P11308 1-479)
T4 sequence: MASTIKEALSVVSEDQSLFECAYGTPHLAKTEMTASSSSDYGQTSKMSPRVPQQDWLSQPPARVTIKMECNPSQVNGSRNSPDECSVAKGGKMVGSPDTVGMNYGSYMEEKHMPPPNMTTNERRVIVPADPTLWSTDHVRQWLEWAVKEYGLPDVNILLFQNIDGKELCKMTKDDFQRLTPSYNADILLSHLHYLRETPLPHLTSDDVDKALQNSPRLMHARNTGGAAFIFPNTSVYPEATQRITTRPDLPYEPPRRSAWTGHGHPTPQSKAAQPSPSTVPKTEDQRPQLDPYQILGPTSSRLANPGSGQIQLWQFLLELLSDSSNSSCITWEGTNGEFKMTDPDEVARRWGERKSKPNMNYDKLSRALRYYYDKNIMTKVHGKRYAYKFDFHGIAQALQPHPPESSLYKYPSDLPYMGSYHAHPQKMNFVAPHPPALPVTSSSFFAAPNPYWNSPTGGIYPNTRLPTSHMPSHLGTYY
Procedure, shortened: as §1

[5] = biological target: ELF1 (Homo sapiens, UniProt P32519 1-619)
Procedure, shortened: as §1

[6] = biological target: T5, EHF (Homo sapiens, UniProt Q9NZC4 1-300)
T5 sequence: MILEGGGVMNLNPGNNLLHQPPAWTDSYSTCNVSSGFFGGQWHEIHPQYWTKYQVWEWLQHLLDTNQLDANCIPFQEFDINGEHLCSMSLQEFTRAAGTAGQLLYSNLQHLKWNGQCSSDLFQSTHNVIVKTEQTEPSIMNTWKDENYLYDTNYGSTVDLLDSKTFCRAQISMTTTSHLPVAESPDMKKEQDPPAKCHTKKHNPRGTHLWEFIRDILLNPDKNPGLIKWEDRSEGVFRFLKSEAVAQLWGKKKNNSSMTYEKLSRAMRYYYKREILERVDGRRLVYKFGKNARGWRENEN
Procedure, shortened: as §1

[7] = biological target: SPI1 (Homo sapiens, UniProt P17947 1-270)
Procedure, shortened: as §1

[8] = biological target: SPIB (Homo sapiens, UniProt Q01892 1-262)
Procedure, shortened: as §1

[9] = biological target: T6, ELK3 (Homo sapiens, UniProt P41970 1-407)
T6 sequence: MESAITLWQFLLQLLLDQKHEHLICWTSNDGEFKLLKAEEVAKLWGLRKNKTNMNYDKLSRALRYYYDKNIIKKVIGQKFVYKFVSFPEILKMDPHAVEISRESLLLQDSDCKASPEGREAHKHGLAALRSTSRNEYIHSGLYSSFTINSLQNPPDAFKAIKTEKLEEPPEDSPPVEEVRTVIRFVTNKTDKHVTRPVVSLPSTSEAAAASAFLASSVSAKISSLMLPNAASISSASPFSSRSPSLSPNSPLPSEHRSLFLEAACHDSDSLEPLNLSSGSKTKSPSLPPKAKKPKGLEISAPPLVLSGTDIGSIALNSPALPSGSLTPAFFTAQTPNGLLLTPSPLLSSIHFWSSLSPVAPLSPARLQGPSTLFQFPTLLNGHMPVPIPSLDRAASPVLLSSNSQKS
Procedure, shortened: as §1

[10] = biological target: T7, FEV (Homo sapiens, UniProt Q99581 1-238)
T7 sequence: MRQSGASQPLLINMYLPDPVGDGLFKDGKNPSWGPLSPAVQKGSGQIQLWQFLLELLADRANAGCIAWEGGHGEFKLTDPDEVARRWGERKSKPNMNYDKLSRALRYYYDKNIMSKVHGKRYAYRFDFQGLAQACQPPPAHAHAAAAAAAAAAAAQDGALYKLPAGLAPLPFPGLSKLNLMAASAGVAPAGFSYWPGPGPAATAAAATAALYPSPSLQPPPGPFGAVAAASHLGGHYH
Procedure, shortened: as §1

[11] = biological target: ETV5 (Homo sapiens, UniProt P41161 1-510)
Procedure, shortened: as §1

[12] = biological target: T8, SPIC (Homo sapiens, UniProt Q8N5J4 1-248)
T8 sequence: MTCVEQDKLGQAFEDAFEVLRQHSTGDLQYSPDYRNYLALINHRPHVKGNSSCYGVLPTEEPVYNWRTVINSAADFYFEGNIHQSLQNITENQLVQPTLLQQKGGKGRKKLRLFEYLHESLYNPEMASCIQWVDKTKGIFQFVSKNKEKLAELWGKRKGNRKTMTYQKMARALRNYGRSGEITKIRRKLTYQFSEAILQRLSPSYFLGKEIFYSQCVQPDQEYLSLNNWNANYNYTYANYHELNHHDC
Procedure, shortened: as §1

[13] = biological target: ELF4 (Homo sapiens, UniProt Q99607 1-663)
Procedure, shortened: as §1

[14] = biological target: T9, ELK4 (Homo sapiens, UniProt P28324-2 1-405)
T9 sequence: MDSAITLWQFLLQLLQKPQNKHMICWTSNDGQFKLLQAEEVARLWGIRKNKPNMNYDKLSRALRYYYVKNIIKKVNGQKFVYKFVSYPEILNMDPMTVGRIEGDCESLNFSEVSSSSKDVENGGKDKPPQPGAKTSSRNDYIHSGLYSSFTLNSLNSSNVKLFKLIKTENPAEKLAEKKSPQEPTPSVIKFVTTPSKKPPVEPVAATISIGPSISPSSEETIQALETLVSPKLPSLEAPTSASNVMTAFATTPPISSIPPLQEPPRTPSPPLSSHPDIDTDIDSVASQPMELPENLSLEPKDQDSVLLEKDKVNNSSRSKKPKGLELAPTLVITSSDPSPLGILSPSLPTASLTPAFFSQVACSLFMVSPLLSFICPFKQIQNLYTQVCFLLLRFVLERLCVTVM
Procedure, shortened: as §1

[15] = biological target: T10, ETV2 (Homo sapiens, UniProt O00321 1-342)
T10 sequence: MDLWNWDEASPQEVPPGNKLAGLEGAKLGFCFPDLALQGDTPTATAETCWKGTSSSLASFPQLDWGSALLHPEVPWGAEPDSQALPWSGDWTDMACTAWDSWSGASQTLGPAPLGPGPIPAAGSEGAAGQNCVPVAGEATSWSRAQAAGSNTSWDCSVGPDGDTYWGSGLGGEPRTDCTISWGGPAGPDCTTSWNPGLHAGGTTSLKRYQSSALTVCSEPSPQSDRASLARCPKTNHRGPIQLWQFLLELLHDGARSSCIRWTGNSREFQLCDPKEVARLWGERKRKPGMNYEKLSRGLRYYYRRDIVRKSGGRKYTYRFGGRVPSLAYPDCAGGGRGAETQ
Procedure, shortened: as §1

[16] = biological target: T11, ELF3 (Homo sapiens, UniProt P78545 1-371)
T11 sequence: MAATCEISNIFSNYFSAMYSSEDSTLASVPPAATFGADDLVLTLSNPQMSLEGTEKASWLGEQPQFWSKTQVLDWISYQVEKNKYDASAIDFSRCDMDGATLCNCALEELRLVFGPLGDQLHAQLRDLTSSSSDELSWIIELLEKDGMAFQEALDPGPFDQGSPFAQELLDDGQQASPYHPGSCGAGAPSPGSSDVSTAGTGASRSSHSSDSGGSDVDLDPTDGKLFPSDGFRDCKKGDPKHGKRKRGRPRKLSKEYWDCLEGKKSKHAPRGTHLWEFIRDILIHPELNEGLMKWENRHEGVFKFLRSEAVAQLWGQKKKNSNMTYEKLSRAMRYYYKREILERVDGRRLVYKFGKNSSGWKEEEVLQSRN
Procedure, shortened: as §1

[17] = biological target: ETV1 (Homo sapiens, UniProt P50549 1-477)
Procedure, shortened: as §1

ELF1, sequence (P32519 whole entry): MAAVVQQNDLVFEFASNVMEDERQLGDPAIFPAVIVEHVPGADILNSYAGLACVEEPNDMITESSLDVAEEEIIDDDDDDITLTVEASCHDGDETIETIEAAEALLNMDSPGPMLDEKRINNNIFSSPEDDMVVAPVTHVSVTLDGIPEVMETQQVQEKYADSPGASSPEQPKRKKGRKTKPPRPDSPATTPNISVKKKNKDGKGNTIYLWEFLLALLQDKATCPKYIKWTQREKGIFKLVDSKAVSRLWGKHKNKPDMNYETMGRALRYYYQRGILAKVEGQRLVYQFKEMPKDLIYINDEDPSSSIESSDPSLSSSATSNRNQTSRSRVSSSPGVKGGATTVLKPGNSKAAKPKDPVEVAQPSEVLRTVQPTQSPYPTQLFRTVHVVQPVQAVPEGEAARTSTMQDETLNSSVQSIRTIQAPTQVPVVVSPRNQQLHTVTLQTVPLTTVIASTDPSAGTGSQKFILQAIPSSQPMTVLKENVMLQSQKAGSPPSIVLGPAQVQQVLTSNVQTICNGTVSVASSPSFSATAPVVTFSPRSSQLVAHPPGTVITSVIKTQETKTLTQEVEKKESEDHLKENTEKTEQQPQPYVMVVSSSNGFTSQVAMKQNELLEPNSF
SPIB, sequence (Q01892 whole entry): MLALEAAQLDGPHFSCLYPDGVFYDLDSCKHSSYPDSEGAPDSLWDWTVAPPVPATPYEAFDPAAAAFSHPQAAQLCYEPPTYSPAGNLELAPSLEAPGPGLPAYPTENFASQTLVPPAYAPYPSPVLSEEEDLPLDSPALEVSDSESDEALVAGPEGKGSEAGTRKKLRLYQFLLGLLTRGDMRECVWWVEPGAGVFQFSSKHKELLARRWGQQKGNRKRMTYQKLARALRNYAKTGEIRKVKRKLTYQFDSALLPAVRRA
ELF4, sequence (Q99607 whole entry): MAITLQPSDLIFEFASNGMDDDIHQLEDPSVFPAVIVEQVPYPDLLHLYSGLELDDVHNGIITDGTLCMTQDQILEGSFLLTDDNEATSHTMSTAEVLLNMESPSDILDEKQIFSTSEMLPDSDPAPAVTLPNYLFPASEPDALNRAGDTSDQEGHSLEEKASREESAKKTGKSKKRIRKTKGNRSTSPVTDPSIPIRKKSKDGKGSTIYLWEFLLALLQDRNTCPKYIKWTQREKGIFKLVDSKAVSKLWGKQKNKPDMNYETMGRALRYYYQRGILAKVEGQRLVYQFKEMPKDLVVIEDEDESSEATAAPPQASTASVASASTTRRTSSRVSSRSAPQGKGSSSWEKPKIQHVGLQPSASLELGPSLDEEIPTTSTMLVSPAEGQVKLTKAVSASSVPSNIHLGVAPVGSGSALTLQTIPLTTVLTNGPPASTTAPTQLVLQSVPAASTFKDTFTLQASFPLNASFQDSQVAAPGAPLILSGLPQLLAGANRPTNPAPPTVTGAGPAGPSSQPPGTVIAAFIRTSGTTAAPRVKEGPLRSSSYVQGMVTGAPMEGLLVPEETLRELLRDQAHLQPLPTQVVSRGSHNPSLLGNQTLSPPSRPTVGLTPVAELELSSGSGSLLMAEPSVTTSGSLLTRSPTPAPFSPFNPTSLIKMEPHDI
ETV1, sequence (P50549 whole entry): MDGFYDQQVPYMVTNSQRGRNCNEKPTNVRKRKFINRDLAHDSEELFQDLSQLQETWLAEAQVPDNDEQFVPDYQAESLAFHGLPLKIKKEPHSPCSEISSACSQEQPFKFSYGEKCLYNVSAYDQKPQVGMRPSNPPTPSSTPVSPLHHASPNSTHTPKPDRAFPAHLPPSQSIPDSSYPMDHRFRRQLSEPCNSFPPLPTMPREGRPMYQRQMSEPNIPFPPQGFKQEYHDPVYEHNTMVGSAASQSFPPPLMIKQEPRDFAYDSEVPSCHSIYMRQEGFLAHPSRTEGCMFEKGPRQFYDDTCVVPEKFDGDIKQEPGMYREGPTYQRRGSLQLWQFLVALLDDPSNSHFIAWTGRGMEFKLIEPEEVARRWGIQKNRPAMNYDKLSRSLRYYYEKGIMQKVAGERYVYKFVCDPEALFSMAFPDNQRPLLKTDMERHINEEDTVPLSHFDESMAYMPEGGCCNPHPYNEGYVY
ETV5, sequence (P41161 whole entry): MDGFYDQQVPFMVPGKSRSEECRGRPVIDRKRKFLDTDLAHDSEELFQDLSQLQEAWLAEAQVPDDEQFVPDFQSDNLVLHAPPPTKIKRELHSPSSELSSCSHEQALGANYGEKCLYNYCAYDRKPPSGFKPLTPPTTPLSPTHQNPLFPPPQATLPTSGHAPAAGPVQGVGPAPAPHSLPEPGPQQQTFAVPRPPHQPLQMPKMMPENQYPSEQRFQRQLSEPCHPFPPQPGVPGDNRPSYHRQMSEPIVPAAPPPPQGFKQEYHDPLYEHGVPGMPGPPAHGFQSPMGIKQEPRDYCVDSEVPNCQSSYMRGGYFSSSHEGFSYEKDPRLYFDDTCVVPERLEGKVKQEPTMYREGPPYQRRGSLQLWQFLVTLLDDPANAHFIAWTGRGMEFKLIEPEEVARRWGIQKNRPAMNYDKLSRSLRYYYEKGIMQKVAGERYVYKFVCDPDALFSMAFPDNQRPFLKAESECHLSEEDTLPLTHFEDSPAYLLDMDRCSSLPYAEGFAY

Row | Sequence | binding signal [1] | binding signal [2] | binding signal [3] | binding signal [4] | binding signal [5] | binding signal [6] | binding signal [7] | binding signal [8] | binding signal [9] | binding signal [10] | binding signal [11] | binding signal [12] | binding signal [13] | binding signal [14] | binding signal [15] | binding signal [16] | binding signal [17]
1 | CACCCT | 1.21 fold enrichment (6-mer frequency, TF over GST control) | 1.26 fold enrichment (6-mer frequency, TF over GST control) | 1.18 fold enrichment (6-mer frequency, TF over GST control) | 1.16 fold enrichment (6-mer frequency, TF over GST control) | 1.16 fold enrichment (6-mer frequency, TF over GST control) | 1.02 fold enrichment (6-mer frequency, TF over GST control) | 1.07 fold enrichment (6-mer frequency, TF over GST control) | 1.16 fold enrichment (6-mer frequency, TF over GST control) | 1.14 fold enrichment (6-mer frequency, TF over GST control) | 1.15 fold enrichment (6-mer frequency, TF over GST control) | 1.19 fold enrichment (6-mer frequency, TF over GST control) | 1.13 fold enrichment (6-mer frequency, TF over GST control) | 1.24 fold enrichment (6-mer frequency, TF over GST control) | 1.07 fold enrichment (6-mer frequency, TF over GST control) | 1.26 fold enrichment (6-mer frequency, TF over GST control) | 1.08 fold enrichment (6-mer frequency, TF over GST control) | 1.24 fold enrichment (6-mer frequency, TF over GST control)
2 | TGTCCG | 1.47 fold enrichment (6-mer frequency, TF over GST control) | 1.42 fold enrichment (6-mer frequency, TF over GST control) | 1.48 fold enrichment (6-mer frequency, TF over GST control) | 1.58 fold enrichment (6-mer frequency, TF over GST control) | 1.41 fold enrichment (6-mer frequency, TF over GST control) | 1.42 fold enrichment (6-mer frequency, TF over GST control) | 1.2 fold enrichment (6-mer frequency, TF over GST control) | 1.56 fold enrichment (6-mer frequency, TF over GST control) | 1.39 fold enrichment (6-mer frequency, TF over GST control) | 1.61 fold enrichment (6-mer frequency, TF over GST control) | 1.61 fold enrichment (6-mer frequency, TF over GST control) | 1.36 fold enrichment (6-mer frequency, TF over GST control) | 1.41 fold enrichment (6-mer frequency, TF over GST control) | 1.32 fold enrichment (6-mer frequency, TF over GST control) | 1.29 fold enrichment (6-mer frequency, TF over GST control) | 1.48 fold enrichment (6-mer frequency, TF over GST control) | 1.6 fold enrichment (6-mer frequency, TF over GST control)
3 | GGAAAC | 1.2 fold enrichment (6-mer frequency, TF over GST control) | 1.35 fold enrichment (6-mer frequency, TF over GST control) | 1.25 fold enrichment (6-mer frequency, TF over GST control) | 1.57 fold enrichment (6-mer frequency, TF over GST control) | 1.22 fold enrichment (6-mer frequency, TF over GST control) | 1.47 fold enrichment (6-mer frequency, TF over GST control) | 1.25 fold enrichment (6-mer frequency, TF over GST control) | 1.39 fold enrichment (6-mer frequency, TF over GST control) | 1.43 fold enrichment (6-mer frequency, TF over GST control) | 1.67 fold enrichment (6-mer frequency, TF over GST control) | 1.43 fold enrichment (6-mer frequency, TF over GST control) | 1.26 fold enrichment (6-mer frequency, TF over GST control) | 1.2 fold enrichment (6-mer frequency, TF over GST control) | 1.01 fold enrichment (6-mer frequency, TF over GST control) | 1.35 fold enrichment (6-mer frequency, TF over GST control) | 1.42 fold enrichment (6-mer frequency, TF over GST control) | 1.35 fold enrichment (6-mer frequency, TF over GST control)

Reference: publication PMC7862700, “An all-to-all approach to the identification of sequence-specific readers for epigenetic DNA modifications on cytosine”
